Screening results deposited in PubChem by several laboratories.
Calb FLC: C. albicans growth inhibition with fluconazole, primary screen, CaCi-2 strain, Alamar Blue fluorescence; C. albicans CaCi-2 (fluconazole-resistant clinical isolate) + fluconazole, 48 h; growth inhibition, % (no concentration beside the values); 0.57% of 300,000 active;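 active means growth inhibition above about 58% in most replicates, limit read from the data, passing the limit was not always enough; inconclusive means exactly half the replicates above a set limit; inactive means most replicates below a set limit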;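 further: all wells also contain fluconazole at 8 µg/ml as a sub-toxic cotreatment; 0% = median of DMSO wells and 100% = median of geldanamycin control wells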
Beta cell apopt: inhibitors of cytokine-induced beta cell apoptosis, primary screen, luminescence | INS-1E cytokine-induced death, ATP luminescence, 48 h; percent of positive-control rescue, neutral wells zero | protection from apoptosis, % (concentration not given with the values) | 0.8% of 300,000 active;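 active means Every replicate reaches about 75%, or at least half do and their mean reaches it too, limit read from the data; inconclusive means At least half of replicates reach the limit but their mean does not; inactive means Under half of replicates reach the limit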;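 further: 0% = cytokine-treated negative control wells and 100% = positive control rescue; higher means more ATP so stronger rescue from cytokine killing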
SKKanGAS inh: S. pyogenes SKKanGAS growth inhibitors in kanamycin, primary screen, streptokinase expression inhibitor project, SKKanGAS strain, BacTiter-Glo luminescence; 1.3% of 300,000 active; inhibition, % at 7.5 µM; 6 h;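 active means mean replicate score, as percent of positive control median, at least 50; inconclusive means mean below 50 but one replicate at or above 50; inactive means mean and every replicate below 50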;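 further: strain carries kanamycin resistance gene driven by streptokinase promoter and grows in 40 µg/ml kanamycin; loss of luminescence reflects streptokinase promoter inhibition or plain growth inhibition; 0% = median of DMSO wells and 100% = positive control at its reference dose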
Mdm2 MdmX PPI: inhibitors of human Mdm2-MdmX association, primary screen, cell-based, luminescence, split luciferase, SaOS-2, uHTS | 3% of 330,000 active | inhibition, % at 8 µM | SaOS-2 split-luciferase Mdm2/MdmX complementation | Protein Mdm4 (Homo sapiens) + E3 ubiquitin-protein ligase Mdm2 (Homo sapiens), … | AID 485346, 2010;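 active means inhibition of at least 50% at 8 µM in the primary screen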
Target sequence (O15151 whole entry, looked up): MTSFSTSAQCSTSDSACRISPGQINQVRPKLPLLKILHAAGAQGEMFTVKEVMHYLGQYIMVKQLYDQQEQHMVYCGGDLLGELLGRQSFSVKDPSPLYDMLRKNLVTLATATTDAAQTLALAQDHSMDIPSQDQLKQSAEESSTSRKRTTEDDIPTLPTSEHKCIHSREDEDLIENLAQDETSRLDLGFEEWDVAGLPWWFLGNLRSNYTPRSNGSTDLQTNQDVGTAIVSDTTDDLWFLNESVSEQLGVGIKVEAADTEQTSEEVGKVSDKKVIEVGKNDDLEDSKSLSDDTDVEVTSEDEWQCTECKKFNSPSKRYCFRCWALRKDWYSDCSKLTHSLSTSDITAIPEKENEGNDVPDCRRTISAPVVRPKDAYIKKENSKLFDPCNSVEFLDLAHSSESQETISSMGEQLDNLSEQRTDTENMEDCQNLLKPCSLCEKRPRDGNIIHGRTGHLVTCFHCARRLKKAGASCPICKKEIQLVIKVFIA
Target sequence (Q00987 whole entry, looked up): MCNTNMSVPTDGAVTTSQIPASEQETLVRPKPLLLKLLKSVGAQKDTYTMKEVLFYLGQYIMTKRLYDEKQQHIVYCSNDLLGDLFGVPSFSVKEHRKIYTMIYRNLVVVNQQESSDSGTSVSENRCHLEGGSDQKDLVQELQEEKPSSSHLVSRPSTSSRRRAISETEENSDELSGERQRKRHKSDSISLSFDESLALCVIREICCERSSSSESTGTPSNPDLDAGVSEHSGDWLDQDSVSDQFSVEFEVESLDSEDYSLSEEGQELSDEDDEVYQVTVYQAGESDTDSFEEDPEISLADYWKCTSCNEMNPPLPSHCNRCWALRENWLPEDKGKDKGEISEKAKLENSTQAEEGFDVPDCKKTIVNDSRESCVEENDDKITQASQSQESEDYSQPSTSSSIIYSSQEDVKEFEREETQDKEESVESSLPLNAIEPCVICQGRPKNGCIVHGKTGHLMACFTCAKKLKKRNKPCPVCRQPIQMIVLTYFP
MPTP block: mitochondrial permeability transition pore inhibitors, primary screen, biochemical, isolated mouse mitochondria, absorbance | Ca2+ swelling absorbance, 30 min | inhibition, % at 10 µM | 1.4% of 360,000 active | AID 602449, 2012;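 active means inhibition of 50% or more, scaled per plate between neutral and stimulator controls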;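 further: 0% = DMSO wells given calcium and 100% = 1 mM EGTA wells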
CSC inhib: cancer stem cell viability inhibitors, primary screen, luminescence; 1.1% of 300,000 active; cancer stem cell-like cells viability; inhibition, % at 7.5 µM; in the data active means inhibition above about 75%; inconclusive means no clear call, values can overlap the other calls; tested in HMLE shEcad cells
Mdm2 MdmX conf: Mdm2-MdmX complex disruptors, retested hits, confirmation, luminescence, single concentration | Mdm2-MdmX binding, luminescent assay | shares compounds with Mdm2 MdmX PPI | 55% of 10,000 active | inhibition, % at 8 µM; in the data active means inhibition above about 40%
FLuc counter: full-length luciferase signal inhibition, confirmation, counter-screen for Mdm2/MdmX interaction inhibitor project, cell-based, single concentration, SaOS-2; shares compounds with Mdm2 MdmX PPI; SaOS-2 full-length luciferase counterscreen, luminescence; inhibition, % at 8 µM; 77% of 6,200 active; AID 504607, 2011;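 active means mean inhibition at 8 µM reaching about 37%, which flags the compound as non-specific, limit read from the data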;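 further: p53-null SaOS-2 cells with luciferase driven by a doxycycline-inducible promoter; compound on cells about two nights before reading with doxycycline added after day one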
Rh123 counter: fluorescence retest of MPTP screen hits in isolated mitochondria, single concentration; shares compounds with MPTP block; membrane potential, Rhodamine 123 fluorescence; inhibition, % at 10 µM; 78% of 5,000 active; AID 624504, 2012; in the data active means inhibition above about 22%;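 further: 0% = DMSO vehicle and 100% = positive control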
MPTP swell DR: mitochondrial permeability transition pore inhibitors, dose response, biochemical, absorbance, uHTS hits; shares compounds with MPTP block; isolated mitochondria swelling; IC50, µM; 58% of 780 active; AID 651561, 2012; in the data active means IC50 below about 20 µM
MPTP cs DR: fluorescent counter-screen in isolated mitochondria, dose response, counter-screen for MPTP inhibitor project, biochemical, fluorescence, uHTS hits; shares compounds with MPTP block; isolated mitochondria counterscreen, fluorescence read-out; IC50, µM; 49% of 780 active; in the data active means IC50 below about 80 µM
An asterisk follows results filed as active; ? = inconclusive; / = not tested or not shown. Shown are actives, neighbours in structure and some others; about 5.4% of the full set was active somewhere.

SMILES | Calb FLC | Beta cell apopt | SKKanGAS inh | Mdm2 MdmX PPI | MPTP block | CSC inhib | Mdm2 MdmX conf | Rh123 counter | others
O=C(c1n[nH]c(=O)c2ccccc12)N1CCC2(CC1)OCCO2 | -11 | -4 | -5 | 13 | -2 | -7 | / | /
Ic1ccccc1CN[C@@H]1C2CCN(CC2)[C@@H]1C(c1ccccc1)c1ccccc1 | / | / | / | 94* | 87* | / | 42* | 1 | FLuc counter=66*
O=C(C(=O)N1CCOCC1)c1cn(Cc2ccccc2)c2ccccc12 | -8 | -4 | -1 | 6 | 0 | -15 | / | /
NN=C1C(Cl)=C(Cl)C(Cl)=C1Cl | / | / | / | / | 4 | / | / | /
O=C(Nc1cccc(Cl)c1)OC1CN2CCC1CC2 (centres undefined) | -8 | / | 6 | 30 | 92* | 18 | / | 88*
CN1[C@@H]2CC[C@H]1CC(OC1c3ccccc3CCc3ccccc31)C2 (some centres undefined) | / | / | / | 71* | 97* | 33 | 32 | 1 | FLuc counter=70*;MPTP swell DR=7.8*;MPTP cs DR=>80
Fc1ccc(C(OCCN2CCCC2)c2ccc(F)cc2)cc1 | 26 | / | 1 | -7 | -1 | / | / | /
CC(C)(C)c1cc(C=C(C#N)C#N)cc(C(C)(C)C)c1O | / | 117* | / | 96* | 108* | 81* | 94* | 89* | FLuc counter=12
CCCCCc1nc2c(c(=O)c3ccccc3n2C)c(=O)n1C1CCCCCC1 | 37 | 111* | 94* | 69* | 87* | 149* | 35 | -5
Cc1[nH]n(-c2ccccc2)c(=O)c1C(c1ccc([N+](=O)[O-])cc1)c1c(C)[nH]n(-c2ccccc2)c1=O | -19 | -4 | 2 | 19 | 96* | 37 | / | 76*
O=[N+]([O-])c1ccc(N2CCCCC2)c2ncccc12 | 0 | -4 | 2 | 10 | -4 | -11 | / | /
Cc1c(NS(=O)(=O)c2ccccc2)ccc([N+](=O)[O-])c1Cl | / | / | / | / | 98* | / | / | 90*
CSc1ccc(CN2CCN(c3ccccc3C)CC2)cc1 | -6 | / | 2 | 16 | 0 | / | / | /
Fc1ccc(C(OCCN2CCN(CCCc3ccccc3)CC2)c2ccc(F)cc2)cc1 | / | 102* | 5 | 83* | 97* | 98* | 59* | 3 | FLuc counter=30
O=C(Nc1ccccc1Cl)OC1CN2CCC1CC2 (centres undefined) | -4 | / | 4 | -25 | 0 | -13 | / | /
CCCCCSc1cc(O)c(C(CNC)C(C)C)cc1OC (centres undefined) | -30 | 20 | 4 | 46 | 15 | -4 | / | /
Oc1ccc(Cl)c(Cl)c1 | / | -9 | / | 16 | 2 | 2 | / | /
O=C(c1cc(C(=O)NCc2ccccc2)c(=O)n(Cc2ccccc2)c1)c1cc(Cl)ccc1O | -16 | 9 | 26 | 56* | 82* | 49 | 29 | 75*
CCOc1cccc(=NC2CCCCC2)c2c(C)n(C)c(C)c12 | 42 | 67 | 9 | 54* | 62* | 0 | 26 | 71*
Cc1ccc(-c2cc(-c3ccc(C)cc3)[n+](-c3ccccc3)c(-c3ccc(C)cc3)c2)cc1 | 106* | 122* | 22 | 93* | 95* | 48 | 94* | 101* | FLuc counter=12
CCOc1ccccc1N=C1SCCCN1C | 13 | -7 | -1 | 11 | -1 | -3 | / | /
C/C(=N\NC(N)=S)C1=CCC2C3CC[C@H]4CC(O)CC[C@]4(C)C3CC[C@]12C (some centres undefined) | -7 | / | 19 | 75* | 65* | / | 15 | 14 | MPTP swell DR=18*;MPTP cs DR=22*
CC[C@H]1c2ccccc2[C@@H]2CC[C@H]1N2c1ccccc1 | / | / | / | / | 0 | / | / | /
COc1ccc(C(c2nnnn2-c2c(C)cccc2C)N2CCC(n3c(=O)[nH]c4ccccc43)CC2)cc1 (centres undefined) | / | / | / | / | -1 | / | / | /
c1ccc(-c2cc(-c3ccccc3)[n+](-c3ccccc3)c(-c3ccccc3)c2)cc1 | ? | 113* | 27 | 89* | 64* | 37 | 92* | 89* | FLuc counter=56*
SMILES | Calb FLC | Beta cell apopt | SKKanGAS inh | Mdm2 MdmX PPI | MPTP block | CSC inhib | Mdm2 MdmX conf | Rh123 counter | others
CN1CCC(N(C)c2nc(-c3ccc([N+](=O)[O-])cc3)nc3ccccc23)CC1 | -1 | / | 25 | / | 102* | / | / | -16
O=C1NC(=O)C(=Cc2ccc(-c3cc(Cl)ccc3[N+](=O)[O-])o2)C(=O)N1 | 27 | / | 0 | / | 31 | / | / | /
COC(=O)C1=C(c2cc3ccccc3o2)C[C@@H]2CC[C@H]1N2C(=O)NCc1cccc2ccccc12 | 15 | -7 | 19 | 20 | -2 | 17 | / | /
O=c1cccc2n1C[C@@H]1C[C@@H]2CN(CC(O)c2ccc([N+](=O)[O-])cc2)C1 (some centres undefined) | -3 | 0 | 0 | 11 | 0 | 4 | / | /
CCN1C(=O)C(=Cc2ccc(C)s2)C(=O)N(CC)C1=S | -1 | -4 | -2 | -36 | 73* | 11 | / | -6
Cc1ccccc1C(O)(Cc1ccccc1)C1CN2CCC1CC2 (centres undefined) | -2 | -16 | -1 | 54* | 62* | 29 | 61* | -7 | FLuc counter=69*;MPTP swell DR=16*;MPTP cs DR=>80
Cc1cccc(CCNCc2cc3cccc(C)c3[nH]c2=O)c1 | -4 | -3 | -6 | 14 | 67* | 9 | / | 44*
O=c1c2ccccc2nc(-c2ccccc2Cl)n1-c1ccc(O)cc1 | 0 | 2 | 7 | 16 | -2 | 10 | / | /
CN(C)c1ccc(C=C(C#N)C#N)cc1 | 2 | 3 | 0 | 28 | 0 | 2 | / | /
CCCCCSc1cc(OC)c(CCN(C)C)cc1OC | 3 | 14 | 0 | 21 | 84* | 18 | / | -8 | MPTP swell DR=6.3*;MPTP cs DR=>80
CN(C)CCOC(=O)c1cn(Cc2ccccc2)c2ccccc12 | -13 | 6 | 3 | -9 | 59* | 59 | / | -8 | MPTP swell DR=18*;MPTP cs DR=>80
c1ccc(CCCN2CCN(CCOC(c3ccccc3)c3ccccc3)CC2)cc1 | / | 14 | -2 | 50* | 80* | 69 | 34 | -2 | FLuc counter=80*
CCC(=NCCO)c1c(O)n(C2CCCCC2)c(=O)[nH]c1=O | -5 | -3 | -6 | 6 | 0 | -8 | / | /
